From PubChem BioAssay (NCI) come the findings set out here.

Experiment [1] in a line: NCI Yeast Anticancer Drug Screen. Data for the rad50 strain (AID 155).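 Note: 0% = growth of vehicle-only cultures of the same strain.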 To be noted: S. cerevisiae rad50 strain growth inhibition; at 50.0 µM; active compounds read high. In outline: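 Vehicle-treated cultures provide the reference for the growth inhibition reported for compound-exposed, repair-deficient yeast.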
Experiment [2] in a line: NCI Yeast Anticancer Drug Screen. Data for the mec2-1 strain (AID 157). To be noted: S. cerevisiae mec2-1 strain, at 50.0 µM, active compounds read high. The essentials:
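Strain: mec2-1 (DNA repair/cell cycle alteration). Compound exposure, then growth measured; inhibition expressed relative to vehicle.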

The nature of experiment [3]: NCI Yeast Anticancer Drug Screen. Data for the sgs1 mgt1 strain (AID 161).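 Note: 0% = growth of cultures given vehicle only.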 Conditions: S. cerevisiae sgs1 mgt1 strain, at 50.0 µM, active compounds read high. The essentials: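 Test agents were incubated with a DNA-repair-mutant yeast strain. Growth was then read and compared against vehicle-treated controls.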
A short description of experiment [4]: NCI Yeast Anticancer Drug Screen. Data for the cln2 rad14 strain (AID 165).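 Note: 0% = growth equal to vehicle treated cultures.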 To be noted: S. cerevisiae cln2 rad14 strain, at 50.0 µM, active compounds read high. The essentials:
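Compounds are applied to the cln2 rad14 yeast strain, and growth is then compared with that of vehicle-treated cultures to give inhibition.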

Experiment [5] can be described thus: NCI Yeast Anticancer Drug Screen. Data for the mlh1 rad18 strain (AID 175). Conditions: S. cerevisiae mlh1 rad18 strain growth inhibition; at 50.0 µM; active compounds read high. The essentials: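 Read-out is yeast growth inhibition, calculated against vehicle-only controls. The compound was applied to a strain engineered with DNA damage repair alterations.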
A short description of experiment [6]: NCI Yeast Anticancer Drug Screen. Data for the bub3 strain (AID 167). To be noted: S. cerevisiae bub3 mutant strain, at 50.0 µM, active compounds read high. The essentials: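 Mutant yeast screening strain plus compound; vehicle-treated cultures serve as the 0% inhibition reference.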

This is part of a sample that, as a whole, favours compounds with a hit. Of some 79,000 tested, about 15% had one in any assay. A number with no mark means an inactive call. Active and inactive are the calls of the source. Cut-off read from the data, not from the text of the source: active = growth inhibition above about 70%; inactive = the rest.

Consider `NNC(=O)C(=O)N/N=C1/CCCC1C(=O)CCC(=O)Nc1ccc(Cl)cc1` (configuration not stated), for which the growth inhibition was -4% in experiment [1]; -14.2% in experiment [2]; 0% in experiment [3]; -0.2% in experiment [4]; -6.9% in experiment [5].

Consider `COc1ccc(CCNC(=S)NC(=O)c2ccc(Cl)c(Cl)c2)cc1OC`, for which the growth inhibition in experiment [1] is 47.6%; in experiment [2] it was 47%; in experiment [3] it was 68.3%; in experiment [4], 49.5%; in experiment [5], 56%.

For `Nc1nc2c(ncn2C2OCC(O)C(O)C2O)c(=O)[nH]1` (configuration not stated), the growth inhibition was 15.6% in experiment [1]; -9.7% in experiment [2]; -13.8% in experiment [3]; -6.15% in experiment [4]; 0.75% in experiment [6]; -2.3% in experiment [5].

As for `O=C1CSC(=S)N1/N=C/c1ccc([N+](=O)[O-])s1`, the growth inhibition in experiment [1] is 97.8% (active); in experiment [2], 98.8% (active); in experiment [3], 98.3% (active); in experiment [4], 98.5% (active); in experiment [5] it was 98.8% (active).

With `CC(C)=C(C)CCC(C)CC(C)O` (configuration not stated), the growth inhibition in experiment [1] is -2.9%; in experiment [2], -14%; in experiment [3], -0.05%; in experiment [4], -5.6%; in experiment [5], -5.85%.

Turning to `O=C(C[N+]12CN3CN(CN(C3)C1)C2)c1cccc2ccccc12`, the growth inhibition in experiment [1] is 11.2%; in experiment [2], -11.6%; in experiment [3] it was 9.35%; in experiment [4] it was -3.2%; in experiment [6], -4.7%; in experiment [5] it was 14.6%.

With `Cn1c(=O)c2[nH]c(CC3=CCCCC3)nc2n(C)c1=O`, the growth inhibition in experiment [1] is -13.6%; in experiment [2] it was 13.1%; in experiment [3], 6.05%; in experiment [4] it was -8.35%; in experiment [5] it was 21.6%.

On to `Cc1ccc(S(=O)(=O)OI(O)CC(F)(F)F)cc1`, for which the growth inhibition in experiment [1] was -39.1%; in experiment [2] it was 15.5%; in experiment [3], -2.5%; in experiment [4] it was -2.05%; in experiment [5], 25.9%.

As to `CCC(Br)C(=O)Nc1ccccc1C` (configuration not stated), the growth inhibition in experiment [1] was 27%; in experiment [2], 3.25%; in experiment [3], 6.75%; in experiment [4], -14.2%; in experiment [5] it was 0.4%.

`CC(C)S1=C2C(=O)CC(C)(C)CC2=Nc2ccccc21` (configuration not stated): the growth inhibition in experiment [1] is 7.65%; in experiment [2], -0.65%; in experiment [3], 2.95%; in experiment [4] it was -1.45%; in experiment [5] it was -27.9%.

For the compound `CCc1cc(C(=O)NN)c2ccccc2n1`, the growth inhibition was -17.6% in experiment [1]; -14.6% in experiment [2]; -10.6% in experiment [3]; -18.4% in experiment [4]; 11.5% in experiment [5].

Consider `COC(=O)C(=[N+]=[N-])C(=O)c1ccccc1`, for which the growth inhibition was 10.1% in experiment [1]; 1.05% in experiment [2]; -1.3% in experiment [3]; 4.65% in experiment [4]; 6.9% in experiment [5].

As to `CC(=O)Nc1ccccc1Cc1nc2ccccc2c(=O)[nH]1`, the growth inhibition was 15.7% in experiment [1]; 12.6% in experiment [2]; 25.1% in experiment [3]; 7.9% in experiment [4]; 16.8% in experiment [5].

As to `CSc1ccc(NC(=O)Nc2cc(C)c(C)cc2C)cc1`, the growth inhibition in experiment [1] is 16.6%; in experiment [2] it was 2.1%; in experiment [3] it was 6.75%; in experiment [4] it was 21.4%; in experiment [5] it was 2.85%.

For the compound `CCCS(=O)(=O)N1CC(C)OC(C)C1` (configuration not stated), the growth inhibition was 2.35% in experiment [1]; -16.9% in experiment [2]; 3.5% in experiment [3]; -7.1% in experiment [4]; 3.2% in experiment [5].

Regarding `O=C(N/N=C\c1ccc2c(c1)OCO2)c1ccc2c(c1)OCO2`, the growth inhibition in experiment [1] was 0.7%; in experiment [2] it was 0.05%; in experiment [3], 1.85%; in experiment [4] it was -15.2%; in experiment [5], 0.55%.

With `OC[C@@H](O)[C@H]1NC[C@@H](O)[C@H]1O`, the growth inhibition in experiment [1] is -45.1%; in experiment [2], -57.1%; in experiment [3], -50.1%; in experiment [6], -26.1%; in experiment [5] it was -17.9%.

For `Cc1ccc(NC(=O)COc2cc(Cl)c(Cl)cc2Cl)cc1[N+](=O)[O-]`, the growth inhibition in experiment [1] was -8.55%; in experiment [2], -9.1%; in experiment [3] it was -6.6%; in experiment [6] it was 0.1%; in experiment [5], 0.4%.

Turning to `O=c1[nH]c2nc3ccccc3c(=O)n2/c1=C/c1cccs1`, the growth inhibition is 28.9% in experiment [1]; 2.2% in experiment [2]; 4.4% in experiment [3]; 14.3% in experiment [6]; -15.8% in experiment [5].

For `NC(N)=NC(N)=Nc1cccc(S(=O)(=O)c2cccc(N=C(N)N=C(N)N)c2)c1`, the growth inhibition in experiment [1] was 8.1%; in experiment [2] it was -0.55%; in experiment [3], -0.1%; in experiment [6], -3.95%; in experiment [5], 13.2%.

`O=C(O)COc1cc2c(cc1Cc1ccc3c(c1)OCO3)OCO2`: the growth inhibition in experiment [1] is 2.5%; in experiment [2] it was 13.1%; in experiment [3] it was 0.25%; in experiment [6] it was 10.3%; in experiment [5], 8.35%.

Consider `CC(=O)CC(=O)Nc1ccccc1Cl`, for which the growth inhibition in experiment [1] was 19.4%; in experiment [2], -4.6%; in experiment [3] it was 24.2%; in experiment [6], -4.9%; in experiment [5], 16.4%.

Turning to `N=C(N)C1CC1`, the growth inhibition is -6.75% in experiment [1]; -9.5% in experiment [2]; -8.9% in experiment [3]; 2.4% in experiment [6]; -13.2% in experiment [5].
